Results as given in PubChem BioAssay (Tox21).
Values joined by “and” are separate entries in the source; they are usually repeats but may differ in a detail not shown here. Identical values can stand only once. Records with an inconclusive call do not appear. Active and inactive are the calls of the source. Unless noted, calls come from the whole dose curve; as a rule, active = well fitted curve in the direction sought with a large enough effect in the repeat runs; inconclusive = weak or mixed curves; inactive = no such curve, though single readings can be large; an effect the other way counts as inactive or inconclusive.

Experiments:
[1] = molecular target: Thyrotropin receptor (Homo sapiens) (UniProt P16473); assay: qHTS assay to identify small molecule antagonists of the thyroid stimulating hormone receptor (TSHR) signaling pathway (AID 1259385; calls by dose curve; note: nearly all actives have a fitted effect of over 20% in size)
Chain of Thyrotropin receptor (Homo sapiens) (P16473 whole entry, looked up): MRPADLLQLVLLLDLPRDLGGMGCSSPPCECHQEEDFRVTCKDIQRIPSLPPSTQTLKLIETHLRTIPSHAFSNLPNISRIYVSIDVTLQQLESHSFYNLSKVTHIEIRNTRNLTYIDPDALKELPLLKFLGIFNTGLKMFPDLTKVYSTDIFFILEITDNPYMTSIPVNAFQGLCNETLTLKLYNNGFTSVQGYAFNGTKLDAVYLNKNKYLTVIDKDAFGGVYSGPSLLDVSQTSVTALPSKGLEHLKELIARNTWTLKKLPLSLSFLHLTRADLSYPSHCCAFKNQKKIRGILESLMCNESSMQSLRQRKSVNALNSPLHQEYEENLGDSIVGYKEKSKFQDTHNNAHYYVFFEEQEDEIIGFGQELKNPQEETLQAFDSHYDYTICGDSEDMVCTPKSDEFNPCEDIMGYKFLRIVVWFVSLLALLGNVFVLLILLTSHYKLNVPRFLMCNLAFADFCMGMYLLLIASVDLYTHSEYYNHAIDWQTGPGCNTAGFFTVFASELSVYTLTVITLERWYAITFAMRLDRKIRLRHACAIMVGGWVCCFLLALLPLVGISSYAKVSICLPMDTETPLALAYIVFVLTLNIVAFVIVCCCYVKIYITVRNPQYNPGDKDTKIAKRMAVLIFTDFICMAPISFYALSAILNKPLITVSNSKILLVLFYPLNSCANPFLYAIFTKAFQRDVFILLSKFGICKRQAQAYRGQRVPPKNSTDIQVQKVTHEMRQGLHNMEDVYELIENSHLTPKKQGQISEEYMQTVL
Summary of the method: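 TSHR-HEK293 cells were plated and held 18 h at 37C/5% CO2, then given compound plus Ro20-1724 and stimulated with TSH at 1.5 ng/mL final. After 30 min at room temperature, cAMP was detected with cAMP-d2/anti-cAMP-cryptate (1 h) by fluorescence.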

[2] = qHTS assay to identify small molecule agonists of the estrogen receptor alpha (ER-alpha) signaling pathway in the presence of an antagonist - cell viability counter screen (AID 1259386);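 note: series mostly up to about 92 µM; cells exposed to compounds for 22 h at 37 °C before the viability read; nearly all actives have a fitted effect of over 30% in size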
Summary of the method: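 ICI-182,780 at 10.0nM final accompanies the compound titration (15 concentrations, 22hr, 37C) on VM7Luc4E2 cells. The CellTiter-Fluor fluorescence readout runs in the same wells as the luciferase assay.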

[3] = molecular target: Progesterone receptor (Homo sapiens) (UniProt P06401); assay: qHTS assay to identify small molecule agonists of the progesterone receptor (PR) signaling pathway (AID 1346784; calls by dose curve; note: nearly all actives have a fitted effect of over 30% in size; note: potency is the fitted concentration of half-maximal effect)
Chain of Progesterone receptor (Homo sapiens) (P06401 whole entry, looked up): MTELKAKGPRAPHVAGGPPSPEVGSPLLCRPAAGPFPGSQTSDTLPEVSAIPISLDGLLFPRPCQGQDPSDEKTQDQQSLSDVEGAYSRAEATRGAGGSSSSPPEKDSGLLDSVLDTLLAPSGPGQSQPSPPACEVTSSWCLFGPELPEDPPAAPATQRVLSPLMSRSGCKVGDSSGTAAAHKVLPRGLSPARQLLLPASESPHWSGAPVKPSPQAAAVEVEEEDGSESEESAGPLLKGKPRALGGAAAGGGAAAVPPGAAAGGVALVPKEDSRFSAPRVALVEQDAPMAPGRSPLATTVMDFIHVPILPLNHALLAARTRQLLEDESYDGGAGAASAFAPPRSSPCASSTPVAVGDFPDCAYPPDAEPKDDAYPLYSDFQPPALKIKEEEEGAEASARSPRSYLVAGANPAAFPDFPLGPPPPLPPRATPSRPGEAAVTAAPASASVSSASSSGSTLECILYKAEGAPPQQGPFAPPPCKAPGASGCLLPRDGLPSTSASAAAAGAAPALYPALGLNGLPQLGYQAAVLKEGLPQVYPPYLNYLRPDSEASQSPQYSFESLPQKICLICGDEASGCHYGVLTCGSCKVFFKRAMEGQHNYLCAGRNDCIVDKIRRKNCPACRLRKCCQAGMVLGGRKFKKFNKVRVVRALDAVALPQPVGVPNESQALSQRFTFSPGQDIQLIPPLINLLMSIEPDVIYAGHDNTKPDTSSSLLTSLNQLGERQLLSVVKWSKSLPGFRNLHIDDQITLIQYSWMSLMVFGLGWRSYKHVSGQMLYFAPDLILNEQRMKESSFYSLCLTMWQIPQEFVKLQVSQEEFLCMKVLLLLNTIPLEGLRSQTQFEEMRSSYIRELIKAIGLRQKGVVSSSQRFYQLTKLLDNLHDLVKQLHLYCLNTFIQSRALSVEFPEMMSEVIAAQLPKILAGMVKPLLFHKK
Summary of the method: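 Cells (PR-UAS-bla HEK 293T, GripTite) were plated in assay medium containing 2% charcoal-stripped FBS and incubated 6 hr. Test compounds in DMSO were added for 16 hr at 37C. FRET substrate was then loaded for 2 hr at room temperature before fluorescence reading.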

[4] = molecular target: Progesterone receptor (Homo sapiens) (UniProt P06401); assay: qHTS assay to identify small molecule antagonists of the progesterone receptor (PR) signaling pathway (AID 1346795; active = well fitted inhibition curve with a large enough effect in the signal ratio in the repeat runs, not every such curve was filed as active; the % refers to the signal ratio)
Summary of the method: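 Antagonist mode: compounds tested against 1 nM (final) promegestone stimulation in HEK293T cells expressing PR-UAS-bla reporter, 16 hr at 37C, 5% CO2; beta-lactamase activity detected via B/G FRET substrate after 2 hr at room temperature.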

[5] = qHTS assay to identify small molecule antagonists of the progesterone receptor (PR) signaling pathway - cell viability counter screen (AID 1346798); note: series mostly up to about 92 µM; nearly all actives have a fitted effect of over 50% in size
Summary of the method: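 Counter screen for cytotoxicity: viability of PR-UAS-bla HEK293T cells was measured with CellTiter-Glo luminescence following 16 hr compound exposure in the presence of R5020.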

[6] = qHTS assay to identify small molecule agonists of the progesterone receptor (PR) signaling pathway - cell viability counter screen (AID 1346799; calls by dose curve; note: nearly all actives have a fitted effect of over 45% in size)
Summary of the method: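 Cells (PR-UAS-bla HEK293T) are plated at 3,000/well in 2% charcoal-stripped FBS medium, rested 6 hr, dosed and incubated 16 hr at 37C. CellTiter-Glo is then added and luminescence measured after 30 min at room temperature.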

[7] = qHTS assay to identify small molecule antagonists of the TGF-beta/Smad signaling pathway - cell viability counter screen (AID 1346824); note: nearly all actives have a fitted effect of over 50% in size
Summary of the method: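 SBE-bla HEK 293T cells were plated overnight at 37 C, then given compounds in DMSO plus TGF-beta1 (added as 0.25 ng/mL solution) for 5 hr. After the bla read, CellTiter-Glo was added to the same wells and luminescence read after 30 min at room temperature.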

[8] = qHTS assay to identify small molecule agonists of the TGF-beta/Smad signaling pathway - cell viability counter screen (AID 1346829); note: top concentration of the series differs between compounds; nearly all actives have a fitted effect of over 45% in size
Summary of the method: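 SBE-bla HEK 293T cells plated overnight, compound exposure 5 hr at 37 C. Viability read in the same wells by CellTiter-Glo luminescence after 30 min at room temperature, following the beta-lactamase read.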

[9] = Human pregnane X receptor (PXR) small molecule agonists, qHTS cell viability counter screen (AID 1346977); note: nearly all actives have a fitted effect of over 50% in size
Summary of the method: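 Cytotoxicity counter screen run in the same wells as the PXR luciferase assay, using PXR-Luc HepG2 cells in charcoal-stripped serum medium. Viability: CellTiter-Fluor fluorescence after 24hr compound treatment.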

[10] = Caspase-3/7 induction in HepG2 cells by small molecules, qHTS assay (AID 1346978); note: nearly all actives have a fitted effect of over 15% in size
Summary of the method: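 Wild-type HepG2 cells (2,000/well) were settled 5 h at 37 C, 5% CO2, then exposed to compounds in DMSO for 17 h. Caspase-3/7 activity was read by luminescence 30 min after adding Caspase-Glo 3/7 reagent at room temperature.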

[11] = Caspase-3/7 induction in CHO-K1 cells by small molecules, qHTS cell viability counter screen (AID 1346979); note: nearly all actives have a fitted effect of over 35% in size
Summary of the method: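 Cytotoxicity counter screen run in parallel with the caspase-3/7 assay: CHO-K1 cells, 16hr compound treatment at 37C, then CellTiter-Fluor for 1hr before fluorescence reading.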

[12] = Caspase-3/7 induction in CHO-K1 cells by small molecules, qHTS assay (AID 1346980); note: nearly all actives have a fitted effect of over 15% in size
Summary of the method: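 Wild-type cells were seeded at 1,500 per well and settled 5 hr at 37 C, 5% CO2, then exposed to DMSO-dissolved compounds for 17 hr. Caspase-Glo 3/7 reagent was added, and luminescence was read after 30min at room temperature.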

[13] = Caspase-3/7 induction in HepG2 cells by small molecules, qHTS cell viability counter screen (AID 1346981); note: series mostly up to about 92 µM; nearly all actives have a fitted effect of over 30% in size
Summary of the method: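 Multiplexed with the caspase-3/7 assay: HepG2 cells, 16 hr compound treatment, CellTiter-Fluor viability detection by fluorescence.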

[14] = qHTS assay to identify small molecule agonists of the TGF-beta/Smad signaling pathway (AID 1346859; active = well fitted activation curve with a large enough effect in the signal ratio in the repeat runs, not every such curve was filed as active; the % refers to the signal ratio; note: series mostly up to about 77 µM)
Summary of the method: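 Reporter line: HEK 293T with stably integrated SBE-controlled beta-lactamase. Compound exposure lasts 5 hr at 37 C and 5% CO2; substrate loading follows for 2 hr at room temperature, with emission read at 460 and 530 nm.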

[15] = molecular target: Thyrotropin-releasing hormone receptor (Homo sapiens) (UniProt P34981); assay: qHTS assay to identify small molecule agonists of the thyrotropin-releasing hormone receptor (TRHR) signaling pathway (AID 1346891; calls by dose curve;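 note: HEK293 cells expressing TRHR with calcium dye readout; series mostly up to about 58 µM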)
Chain of Thyrotropin-releasing hormone receptor (Homo sapiens) (P34981 whole entry, looked up): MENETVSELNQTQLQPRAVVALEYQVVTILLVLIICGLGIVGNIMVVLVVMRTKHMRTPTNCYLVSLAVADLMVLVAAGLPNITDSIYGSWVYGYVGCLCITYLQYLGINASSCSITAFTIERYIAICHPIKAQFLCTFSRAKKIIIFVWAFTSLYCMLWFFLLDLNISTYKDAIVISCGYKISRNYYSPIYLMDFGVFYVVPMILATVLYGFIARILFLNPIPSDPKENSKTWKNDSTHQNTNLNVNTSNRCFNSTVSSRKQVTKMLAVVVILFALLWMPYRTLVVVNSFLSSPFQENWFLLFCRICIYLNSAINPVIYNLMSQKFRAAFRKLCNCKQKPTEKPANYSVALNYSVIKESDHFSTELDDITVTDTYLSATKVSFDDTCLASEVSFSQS
Summary of the method: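 Cells: TRHR-Hek293, seeded and incubated 18 h. Dye loading: 2 h at 37 °C. Compound added from DMSO stock by pin tool. Read-out: kinetic calcium fluorescence over 3 min.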

[16] = molecular target: Nuclear receptor subfamily 1 group I member 2 (Rattus norvegicus) (UniProt Q9R1A7); assay: Rat pregnane X receptor (rPXR) activation by small molecules, qHTS assay (AID 1346983); settings: rPXR luciferase reporter cells, One-Glo luminescence, 24 h; max activation: stronger effect = higher value; note: nearly all actives have a fitted effect of over 20% in size
Chain of Nuclear receptor subfamily 1 group I member 2 (Rattus norvegicus) (Q9R1A7 whole entry, looked up): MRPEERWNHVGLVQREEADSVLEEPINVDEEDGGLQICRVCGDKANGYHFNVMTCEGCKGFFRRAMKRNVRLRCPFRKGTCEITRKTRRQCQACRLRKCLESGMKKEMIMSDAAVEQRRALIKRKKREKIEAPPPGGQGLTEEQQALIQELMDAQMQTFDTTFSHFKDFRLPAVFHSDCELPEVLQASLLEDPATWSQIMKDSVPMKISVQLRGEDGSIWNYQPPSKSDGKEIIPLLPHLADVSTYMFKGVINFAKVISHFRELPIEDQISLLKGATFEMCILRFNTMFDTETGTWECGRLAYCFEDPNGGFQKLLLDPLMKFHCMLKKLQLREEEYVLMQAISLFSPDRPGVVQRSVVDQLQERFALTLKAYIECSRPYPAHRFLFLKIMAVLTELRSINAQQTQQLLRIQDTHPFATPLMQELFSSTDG
Summary of the method: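 Cell-based rPXR luciferase reporter assay, 2,000 cells per well, rested 5hr at 37 C before compound addition in DMSO, then 24 hr at 37 C. One-Glo reagent was added and luminescence read after 30 min at room temperature.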

[17] = molecular target: Nuclear receptor subfamily 1 group I member 2 (Homo sapiens) (UniProt O75469); assay: CYP3A4 induction through human pregnane X receptor (PXR) by small molecules, qHTS assay (AID 1346984); note: nearly all actives have a fitted effect of over 40% in size
Chain of Nuclear receptor subfamily 1 group I member 2 (Homo sapiens) (O75469 whole entry, looked up): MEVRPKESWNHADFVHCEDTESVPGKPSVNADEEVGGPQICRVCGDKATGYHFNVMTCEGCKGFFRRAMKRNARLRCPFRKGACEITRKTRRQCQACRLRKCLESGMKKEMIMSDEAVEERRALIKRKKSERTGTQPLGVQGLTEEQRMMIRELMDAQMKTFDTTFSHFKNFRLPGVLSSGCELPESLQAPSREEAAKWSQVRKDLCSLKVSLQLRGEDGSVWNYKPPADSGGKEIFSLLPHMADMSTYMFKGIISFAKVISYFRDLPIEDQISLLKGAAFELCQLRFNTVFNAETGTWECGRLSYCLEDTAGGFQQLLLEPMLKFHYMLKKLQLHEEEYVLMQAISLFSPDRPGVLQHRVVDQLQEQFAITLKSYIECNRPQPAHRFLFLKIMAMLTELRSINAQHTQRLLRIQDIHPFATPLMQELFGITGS
Summary of the method: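 qHTS, concentration-response format: HepG2 DPX-2 line, PXR/CYP3A4-luc. Exposure 24 h, 37C. Substrate Luciferin-IPA 3uM final, 3 h. Detection One-Glo, 30 min RT.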

[18] = molecular target: Nuclear receptor subfamily 1 group I member 2 (Homo sapiens) (UniProt O75469); assay: Human pregnane X receptor (PXR) activation by small molecules, qHTS assay (AID 1346985); note: nearly all actives have a fitted effect of over 40% in size
Summary of the method: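 DPX-2 cells (HepG2 co-transfected with a PXR response element and a CYP3A4-promoter luciferase construct) were seeded at 2,000 per well, rested 5 hr at 37C, then exposed to DMSO-dissolved compounds for 24 hr. Activation was read as luciferase luminescence.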

[19] = molecular target: Nuclear receptor subfamily 1 group I member 2 (Homo sapiens) (UniProt O75469); assay: Human pregnane X receptor (PXR) small molecule agonists, qHTS assay (AID 1346982); note: nearly all actives have a fitted effect of over 35% in size
Summary of the method: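 We seeded PXR-Luc HepG2 cells in assay medium containing 5% charcoal-stripped FBS, added compounds 5 hr later, incubated 24 hr, and read luminescence with ONE-Glo reagent.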
% is set by controls: 0 for no effect and ±100 for the full control effect.

CCCCCCCCCCC=CC1CC(=O)OC1=O (centres undefined)
inactive: outcome [1] | Potency [2] | Potency [3] | Potency [4] | Potency [5] | Potency [6] | Potency [7] | Potency [8] | Potency [9] | Potency [10] | Potency [11] | Potency [12] | Potency [13]

CCc1ccc(O)cc1
inactive: outcome [1] | Potency [2] | Potency [3] | Potency [4] | Potency [5] | Potency [6] | Potency [7] | Potency [8] | outcome [14] | Potency [9] | Potency [10] | Potency [11] | Potency [12] | Potency [13]

CCc1ccccc1O
inactive: outcome [1] | Potency [2] | Potency [3] | Potency [4] | Potency [5] | Potency [6] | Potency [7] | Potency [8] | Potency [15] | Potency [9] | Potency [10] | Potency [11] | Potency [12] | Potency [13]

C[C@@H](O)[C@H]1C(=O)N2C(C(=O)O)=C(S[C@@H]3CN[C@H](C(=O)N(C)C)C3)[C@H](C)[C@H]12
inactive: outcome [1] | Potency [2] | Potency [3] | Potency [4] | Potency [5] | Potency [6] | Potency [7] | Potency [8] | Potency [9] | Potency [10] | Potency [11] | Potency [12] | Potency [13] | max activation [16] -2.7% | outcome [17] | outcome [18]

OC[C@@H](O)[C@H](O)[C@H](O)[C@@H](O)CO
inactive: outcome [1] | Potency [2] | Potency [3] | Potency [4] | Potency [5] | Potency [6] | Potency [7] | Potency [8] | outcome [14] | Potency [9] | Potency [10] | Potency [11] | Potency [12] | Potency [13] | Potency [19] | max activation [16] -0.0445% and -4.34% | outcome [17] | outcome [18]

CCCCCCCCCCCCOCC1CO1 (centres undefined)
inactive: outcome [1] | Potency [2] | Potency [3] | Potency [4] | Potency [5] | Potency [6] | Potency [7] | Potency [8] | Potency [15] | Potency [9] | Potency [10] | Potency [11] | Potency [12] | Potency [13] | Potency [19]

CC(=O)CCc1ccccc1
inactive: outcome [1] | Potency [2] | Potency [3] | Potency [4] | Potency [5] | Potency [6] | Potency [7] | Potency [8] | outcome [14] | Potency [9] | Potency [10] | Potency [11] | Potency [12] | Potency [13]

CC1(C)O[C@@H]2C[C@H]3[C@@H]4C[C@H](F)C5=CC(=O)CC[C@]5(C)[C@H]4[C@@H](O)C[C@]3(C)[C@]2(C(=O)CO)O1
inactive: outcome [1] | Potency [2] | Potency [4] | Potency [5] | Potency [6] | Potency [7] | Potency [8] | outcome [14] | Potency [15] | Potency [10] | Potency [11] | Potency [12] | Potency [13] | outcome [18]
active: Potency [3] 5.4 nM and 6 nM
